Screens as filed in PubChem BioAssay.
This is a sample that favours compounds with a hit; in the whole collection about 4.5% have one here.
PfHsp90 yeast 2 = growth inhibition of PfHsp90-expressing yeast, primary screen, antimalarial PfHsp90 inhibitor project, S. cerevisiae, BacTiter-Glo luminescence, single point, set 2; hit rate 0.32% among 310,000; inhibition, % at 9.4 µM; AID 504621, 2011; BacTiter-Glo ATP, 48 h; yeast lacking PDR1 and PDR3 efflux regulators;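 active = every replicate shows inhibition above about 80%, whatever the replicate mean, limit read from the data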
TIM10 inh = growth inhibitors of isogenic TIM10 control yeast, primary screen, counter-screen for tim10-1 yeast inhibitor project, luminescence, uHTS. inhibition, % at 10 µM. hit rate 1.4% among 330,000. S. cerevisiae TIM10 strain growth, BacTiter-Glo luminescence, 24 h. AID 463195, 2010;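 active = inhibition of 40% or more at the single tested concentration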;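 also: wild-type TIM10 isogenic control strain grown at permissive 25 °C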
NALP3 yeast inh = NALP3 inflammasome inhibitors in reconstituted yeast, primary screen, luminescence, uHTS | Yeast reconstituted NLRP3/ASC/caspase-1, beta-gal luminescence, 24 h | inhibition, % at 10 µM | hit rate 0.39% among 330,000;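 active = inhibition of 50% or more; inactive = inhibition below 50%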
tim23-1 inh = growth inhibitors of tim23-1 mutant yeast, primary screen, luminescence, uHTS | S. cerevisiae tim23-1 growth, BacTiter-Glo luminescence, 24 h | inhibition, % at 20 µM | hit rate 1.3% among 330,000 | AID 463212, 2010;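 active = growth inhibition of the mutant yeast at or above 50%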;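 also: temperature-sensitive mutant grown at 25 °C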
SKKanGAS inh = S. pyogenes SKKanGAS growth inhibitors in kanamycin, primary screen, streptokinase expression inhibitor project, SKKanGAS strain, BacTiter-Glo luminescence; inhibition, % at 7.5 µM; hit rate 1.3% among 300,000; 6 h;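 active = mean replicate score, as percent of positive control median, at least 50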;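 also: strain carries kanamycin resistance gene driven by streptokinase promoter and grows in 40 µg/ml kanamycin; loss of luminescence reflects streptokinase promoter inhibition or plain growth inhibition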
tim10-1 inh = growth inhibitors of tim10-1 mutant yeast, primary screen, luminescence, uHTS; S. cerevisiae tim10-1 ts strain growth, BacTiter-Glo, 24 h; inhibition, % at 20 µM; hit rate 2.2% among 330,000;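 active = inhibition of at least 40%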;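 also: mutant grown at 25 °C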
tim10-1 confirm = growth inhibitors of tim10-1 mutant yeast, confirmation, single concentration, luminescence, S. cerevisiae | hit rate 56% among 7,400 | shares compounds with tim10-1 inh | AID 463213, 2010 | inhibition, % at 20 µM | S. cerevisiae tim10-1 ts strain growth, BacTiter-Glo, 24 h;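 active = inhibition of yeast growth at or above a set limit in either of two repeat tests at 20 µM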;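 also: tim10-1 mutant grown at permissive 25 °C to find synthetic lethal compounds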
A number is an active result; 0 = inactive; - = no result shown.

SMILES	PfHsp90 yeast 2	TIM10 inh	NALP3 yeast inh	tim23-1 inh	SKKanGAS inh	tim10-1 inh	tim10-1 confirm
N/C(=N\OC(=O)C1CCCCC1)c1cccc([N+](=O)[O-])c1	0	0	0	0	-	47	49
COc1ccc(Cl)cc1NC(=O)CSc1nnc(COc2ccccc2)n1C	0	0	0	0	0	46	0
Cc1ccc(N=C2C(=O)Nc3ccc(C)c(Br)c32)cc1	0	0	0	0	0	41	30
CCN1C(=O)/C(=C/c2c(C)nn(C)c2C)SC1=S	-	0	0	0	0	55	44
O=C(COc1ccc(Cl)cc1Cl)N/N=C/CCc1ccccc1	0	0	0	0	0	0	-
O=C(c1cc(=O)c2ccccc2o1)N1CCN(c2cccc(Cl)c2)CC1	-	0	0	0	0	44	0
O=S(=O)(N1CCCCC1)N1CCN(CC(O)COc2ccc3cc(Br)ccc3c2)CC1 (centres undefined)	-	0	0	0	0	45	0
Cc1ccccc1OC(=O)c1cccc(S(=O)(=O)N2CCN(C)CC2)c1	0	0	0	0	-	0	-
N#Cc1nc(-c2ccccc2F)oc1NCc1cccc2c1OCO2	0	0	0	0	0	52	0
CCc1ccc(-c2cc(C)no2)cc1S(=O)(=O)NCc1ccccc1OC	0	0	0	0	0	41	0
Cc1ccc2c(CC(=O)NNC(=O)c3ccccc3O)coc2c1	-	0	0	0	0	0	-
CCN(C(=O)c1cccc(S(=O)(=O)N(C)C)c1)C12CC3CC(CC(C3)C1)C2	0	0	0	0	0	41	0
CCC(=O)Nc1ccc2c(c1)nc1n2CCSC1	0	0	0	0	0	0	-
Cc1ccccc1C(=O)NC(=S)Nc1ccccc1C(=O)O	0	0	0	0	0	0	-
CCN(c1nc(C)cc(OC)n1)S(=O)(=O)c1ccccc1	0	0	0	0	0	40	0
CCn1nc(NC(=O)c2ccccc2)c2cc3cccc(C)c3nc21	0	0	0	0	0	46	32
CCOC(=O)C1CCCN(C(=O)/C=C/c2ccc(Cl)cc2)C1 (centres undefined)	0	0	0	0	0	41	0
NC(=O)COc1c(-c2ccc(Br)o2)oc2ccccc2c1=O	0	0	0	0	0	0	-
CCn1cc(C(=O)NCCCOC(C)C)c(=O)c2cc(S(=O)(=O)N3CCC(C)CC3)ccc21	0	0	0	0	0	0	-
Cc1ccc(NC(=S)NCCSc2ccc(Cl)cc2)cc1	0	0	0	0	0	0	-
CCN(CC)C(=O)c1sc2nc(-c3cccs3)cc(-c3ccc(Cl)cc3)c2c1N	0	0	0	0	0	57.7	37.8
O=C(NCCCN1CCOCC1)c1ccc(/C=C2\Oc3ccccc3N(Cc3ccccc3F)C2=O)cc1	0	0	0	0	0	47	0
COc1ccc(S(=O)(=O)N/N=C(/C)c2ccc(Cl)cc2)cc1	-	0	0	0	0	52	44
CCCN(CC(=O)Nc1ccccc1C)C(=O)c1ccc(=O)n(Cc2ccccc2)n1	0	0	0	0	0	0	-
CC(=O)c1ccc(N2CCN(C(=O)c3cc4c(s3)CCCC4)CC2)cc1	0	0	0	0	0	47	0
SMILES	PfHsp90 yeast 2	TIM10 inh	NALP3 yeast inh	tim23-1 inh	SKKanGAS inh	tim10-1 inh	tim10-1 confirm
COc1cc(C(=O)N2CCN(Cc3ccccc3C(F)(F)F)CC2)cc(OC)c1OC	0	0	0	0	0	43	0
COc1ccc(CC(=O)OCC(=O)NC2CC2)cc1	0	0	0	0	-	0	-
COc1ccc(C(O)P(=O)(OCCC(C)C)c2ccc(N(C)C)cc2)cc1OC (centres undefined)	0	0	0	0	0	0	-
Cc1[nH]c2ccccc2c1C(=O)C(C)OC(=O)C1CCC1 (centres undefined)	0	0	0	0	0	0	-
O=C(c1ccc2c(c1)OCCO2)N1CCN(c2ncc(C(F)(F)F)cc2Cl)CC1	0	0	0	0	0	48	34
NS(=O)(=O)c1ccc(NC(=O)C(=O)NCCC(=O)O)cc1	0	0	0	0	0	0	-
O=C(OCC(=O)N1CCOCC1)c1cccc(F)c1	0	0	0	0	0	0	-
O=C1NC(=NCc2ccccc2)NC1(c1ccccc1)c1ccccc1	0	-	-	-	-	-	-
CCCC(=O)Nc1nnc(/C=C/c2ccc(OC)cc2)s1	0	0	0	0	0	0	-
Cc1cc(C)n2nc(CC(=O)NNC(=O)c3ccccc3Cl)nc2n1	0	0	0	0	0	0	-
O=C(N1CCOCCOc2ccccc2OCCOCC1)C(F)(F)F	0	0	0	0	0	0	-
O=C(Nc1ccc2c(c1)OCO2)c1nn(-c2ccccc2)c(=O)c2ccccc12	0	0	0	0	0	44	0
Cc1oc2ccc(O)cc2c1C(=O)c1ccc([N+](=O)[O-])cc1	0	0	0	0	0	44.9	0
Nc1cccc(Nc2nc(OC(C(F)(F)F)C(F)(F)F)nc(OC(C(F)(F)F)C(F)(F)F)n2)c1	0	0	0	0	0	43.0	38.4
COc1ccc(-c2onc(C)c2C)cc1S(=O)(=O)NCCc1ccco1	0	0	0	0	0	43	0
COc1cc(-c2cc(=O)c3c(O)c(OC)c(OC)cc3o2)cc(OC)c1O	0	0	0	0	0	42	0
C=CCNC(=O)/C(C#N)=C/c1ccccc1OCc1ccc(C(=O)OC)cc1	0	0	0	0	0	45	0
C=CCn1nc([N+](=O)[O-])nc1Sc1cccc2cccnc12	0	0	0	0	0	52	37
COC(=O)c1c(Cc2ccccc2Cl)c[nH]c1C	0	0	0	0	0	41.0	0
Cc1ccc(C(=O)NC(=S)N2CCCCCC2)cc1	0	0	0	0	-	0	-
CCC(C)NC(=O)CSc1nnc(-c2ccc(OC)c(OC)c2)c(-c2ccc(OC)c(OC)c2)n1 (centres undefined)	0	0	0	0	0	0	-
CCc1ccc2c(COC(=O)C3CSC4(C)CCC(=O)N34)cc(=O)oc2c1 (centres undefined)	0	0	0	0	-	0	-
